PubChem BioAssay AID485344 (National Center for Advancing Translational Sciences (NCATS), 2010)
Out of some 340,000 compounds screened, about 6,900 (2%) were called active. This is one part of a sample in which actives are shown more often than they occur. Values without a mark were called inactive. Rule as the data show it: active = inhibition above about 30%; inactive = below that, where a call was filed.

These compounds were tested against D(2) dopamine receptor (Homo sapiens) (UniProt P14416) (assay: HTS Assay for Allosteric Antagonists of the Human D2 Dopamine Receptor: Primary Screen for Antagonists). Settings: HEK293 TREx D2 cells, calcium flux, dopamine EC80; at 10 µM; hits give high values.
Procedure, shortened: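 Antagonism is scored as inhibition of an EC80 dopamine-evoked calcium signal in a force-coupled, tetracycline-inducible HEK293 T-REx D2 line, with compound present 180 s before agonist.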
Also: 0% is about no effect.

Chain of D(2) dopamine receptor (Homo sapiens) (P14416 whole entry, looked up): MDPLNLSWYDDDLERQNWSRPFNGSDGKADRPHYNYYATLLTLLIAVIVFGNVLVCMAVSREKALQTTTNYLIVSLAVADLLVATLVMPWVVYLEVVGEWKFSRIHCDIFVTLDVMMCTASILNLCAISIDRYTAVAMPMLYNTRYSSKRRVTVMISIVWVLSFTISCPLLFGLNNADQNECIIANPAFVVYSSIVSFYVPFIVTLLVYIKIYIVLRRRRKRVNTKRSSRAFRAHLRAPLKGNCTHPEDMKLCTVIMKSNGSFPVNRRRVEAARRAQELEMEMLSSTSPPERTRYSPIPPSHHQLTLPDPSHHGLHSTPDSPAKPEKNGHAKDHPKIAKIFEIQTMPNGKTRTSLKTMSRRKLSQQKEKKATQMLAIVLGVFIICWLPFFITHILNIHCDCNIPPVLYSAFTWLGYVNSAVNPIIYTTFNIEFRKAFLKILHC

First: CC1CCCC(NC(=O)c2cc(S(=O)(=O)N3CCCCC3)ccc2Cl)C1C (stereo not drawn)
Second: O=C(c1ccc(Cl)c(S(=O)(=O)N2CCCCCC2)c1)N1CCN(c2ccc(O)cc2)CC1
The inhibition of the first is lower: -4.83% for the first, 4.16% for the second.

Compared with CCOc1ccc(S(=O)(=O)N2CCC(c3ccccc3)CC2)cc1C(=O)O, CCN(Cc1ccccc1)C(=O)Cc1ccc(OC)c(S(=O)(=O)N2CCOCC2)c1 is higher in inhibition: -17.4% for the first, -8.71% for the second.

First: CCOC(=O)N1CCN(C(=O)C2CCN(S(=O)(=O)c3cc(Cl)ccc3OCC)CC2)CC1
Second: CCOC(=O)N1CCN(C(=O)COC(=O)c2cccc(S(C)(=O)=O)c2)CC1
The inhibition of the first is higher: -9.59% for the first, -13.9% for the second.

First: CC(C)COc1ccc(C(=O)OCC(=O)NCCC2=CCCCC2)cc1
Second: CCC(=O)c1ccc(OCC(=O)Nc2ccc(N3CCCCC3)cc2)cc1
The inhibition of the first is lower: 5.26% for the first, 19% for the second.

Compared with CCOC(=O)N1CCN(C(=O)c2cc3c(-c4ccc(Cl)cc4)nn(C)c3s2)CC1, COc1cccc(-c2nn(C)c3sc(C(=O)N4CCN(c5ccccc5)CC4)cc23)c1 is lower in inhibition: 5.45% for the first, -14.9% for the second.

Compared with CCc1noc(C)c1C(=O)N1CCN(S(=O)(=O)c2cccc(C(F)(F)F)c2)CC1, CCC(C(=O)N1CCN(S(=O)(=O)c2sc(C(=O)O)c(C)c2C(=O)O)CC1)c1ccccc1 (stereo not drawn) is higher in inhibition: -22.3% for the first, 14.8% for the second.

Going from N#CCC(=O)Nc1ccc(C(=O)OCC(=O)Nc2sc3c(c2C#N)CCCC3)cc1 to COC(=O)c1ccc(NS(=O)(=O)c2cc3c4c(c2)C(C)C(=O)N4CCC3)cc1 (stereo not drawn), the inhibition rises from -5.79% to 4.01%.

Compared with O=C(c1cc2sccc2n1Cc1ccc(F)cc1)N1CCc2ccccc21, CC1Cc2ccccc2N1C(=O)c1cc2sccc2n1Cc1ccccc1 (stereo not drawn) is higher in inhibition: -20.3% for the first, 8.45% for the second.

First: O=C(CCc1nc(-c2ccccc2)no1)Nc1cccc(C(=O)NC2CC2)c1
Second: CC(NCC(=O)Nc1ccccc1C(=O)NC1CC1)c1ccccc1Cl (stereo not drawn)
The inhibition of the first is lower: -8.46% for the first, 26.6% for the second.

Compared with Cc1ccc(NC(=O)C(C)Sc2nnc(C3CC3)n2C2CC2)cc1S(=O)(=O)N1CCOCC1 (stereo not drawn), O=C(CSc1ccccc1)Nc1cccc(S(=O)(=O)N2CCOCC2)c1 is higher in inhibition: 10% for the first, 12.8% for the second.

First: COc1ccc(-c2cc(=O)c3c(O)cc(O[C@@H]4O[C@H](CO[C@@H]5O[C@@H](C)[C@H](O)[C@@H](O)[C@H]5O)[C@@H](O)[C@H](O)[C@H]4O)cc3o2)cc1O
Second: CCOC(=O)COc1cc(O)c2c(=O)cc(-c3ccccc3)oc2c1
The inhibition of the first is lower: 3.3% for the first, 3.55% for the second.

First: Cc1sc2nc(COC(=O)C(NC(=O)c3ccc(Cl)cc3Cl)C(C)C)[nH]c(=O)c2c1C (stereo not drawn)
Second: Cc1sc2nc(CSCC(=O)NC3CCCCC3)[nH]c(=O)c2c1C
The inhibition of the first is lower: 4.89% for the first, 7.49% for the second.

Going from CCOCCn1[nH]c2ccccc2c1=O to O=C(CCCCn1c(=O)[nH]c2ccccc2c1=O)NCc1ccc2c(c1)OCO2, the inhibition falls from 9.72% to -1.23%.

Compared with CC(=O)Nc1ccc(S(=O)(=O)NC(C)C(=O)OCCOc2ccc(F)cc2)cc1 (stereo not drawn), COc1ccc(CC(=O)OC(C)C(=O)Nc2ccc(S(N)(=O)=O)cc2)cc1 (stereo not drawn) is lower in inhibition: 8.18% for the first, -2.4% for the second.

Going from COc1ccccc1NS(=O)(=O)c1ccc(C(=O)N2CCN(c3ccccc3O)CC2)cc1 to COc1ccc(C(CNC(=O)c2cccc(S(=O)(=O)Nc3ccccc3Cl)c2)N2CCOCC2)cc1 (stereo not drawn), the inhibition rises from -20.7% to -9.15%.

First: O=C(Cc1ccc(F)cc1)N/N=C/c1ccc2c(c1)OCO2
Second: Cc1[nH]c2ccccc2c1/C=N/NC(=O)CNC(=O)c1ccc2c(c1)OCO2
The inhibition of the first is higher: -1.11% for the first, -12.8% for the second.

Compared with CCCn1nc(C(=O)NNC(=O)CCOc2ccccc2OCC)c2ccccc2c1=O, CCOC(=O)c1ccccc1NC(=O)COC(=O)C(Cc1c[nH]c2ccccc12)NC(C)=O (stereo not drawn) is lower in inhibition: 17.8% for the first, -6.93% for the second.

Going from O=C(NC1CCN(Cc2ccccc2)CC1)c1ccccc1F to COc1ccc(NC(=O)N2CCC(Cc3ccccc3)CC2)cc1, the inhibition falls from 21.8% to 3.66%.

Going from CC(=O)NC1CC2CCCC(C1)N2CC(=O)Nc1ccccc1 (stereo not drawn) to COc1ccc(S(=O)(=O)N2CCCC2CNC(=O)C(=O)NC2CC2)cc1 (stereo not drawn), the inhibition falls from 14.7% to 2.63%.

First: CCCCOCCCNC(=O)c1ccccc1OCC
Second: CSc1ccccc1NC(=O)COC(=O)CCCOc1ccc(C)cc1
The inhibition of the first is lower: -16% for the first, 5.07% for the second.

Compared with COc1ccc(NC(=S)N2CCC(NC(=O)c3cccc(F)c3)CC2)cc1, COc1cccc(C(=O)NNC(=O)c2cccc(F)c2)c1 is higher in inhibition: -6.43% for the first, 0.993% for the second.

First: COc1ccc(C(=O)Oc2ccc(-c3nnco3)cc2)cc1S(=O)(=O)N1CCOCC1
Second: COC(=O)Cc1ccc(OC(=O)C2CCN(S(=O)(=O)c3ccc(OC)c(OC)c3)CC2)cc1
The inhibition of the first is higher: 14.7% for the first, -7.28% for the second.

Compared with Cc1ccc2nc(SCC(=O)N3CC(C)OC(C)C3)nc(=O)n2c1 (stereo not drawn), Cc1ccc(N2CC(C(=O)Nc3cc(Cl)ccc3-n3cncn3)CC2=O)cc1 (stereo not drawn) is lower in inhibition: -3.68% for the first, -16.3% for the second.

First: O=C(CNS(=O)(=O)c1ccc2c(c1)OCCCO2)N1CCN(c2ccc(F)cc2)CC1
Second: CN1CCN(c2ccc(NC(=O)c3cc(Cl)c4c(c3)OCCO4)cc2)CC1
The inhibition of the first is lower: -12.5% for the first, -8.36% for the second.

First: Cn1c(-c2ccc(F)cc2)cc2onc(-c3ccccc3Cl)c2c1=O
Second: CCOC(=O)C1=C(c2ccc(OC)cc2)C(=O)c2ccccc2C1=O
The inhibition of the first is higher: 8.07% for the first, -4.28% for the second.

Compared with CCN(CC)S(=O)(=O)c1ccc2[nH]c(=O)cc(C(=O)N(C)C3CCS(=O)(=O)C3)c2c1 (stereo not drawn), CCN(CC)CCNC(=O)CCCCCn1c(=O)[nH]c2cc(C(=O)OC)ccc2c1=O is higher in inhibition: -4.37% for the first, -2.71% for the second.

Compared with C=CCN(c1ccc(C(=O)Nc2cc(C)cc(C)c2)cc1)S(C)(=O)=O, CC(=O)Nc1ccccc1NC(=O)c1cc(C)cc(C)c1 is higher in inhibition: -5.69% for the first, 13.8% for the second.

Going from CCCc1nnc(NC(=O)c2cc(OC)cc(OC)c2)s1 to COc1ccc(Cc2nnc(NC(=O)c3ccc(OC)cc3OC)s2)cc1, the inhibition rises from -9.73% to 2.14%.

First: COc1cc(C2C(C#N)=C(C)NC3=C2C(=O)CC(C)(C)C3)ccc1O (stereo not drawn)
Second: CCOC(=O)C1=C(C)NC2=C(C(=O)CC(C)(C)C2)C1c1ccsc1 (stereo not drawn)
The inhibition of the first is higher: -7.78% for the first, -9.11% for the second.

First: CCN(CC(=O)Nc1cc(Cl)ccc1C)C(=O)CSCc1ccc(C)cc1
Second: Cc1ccc(S(=O)(=O)NCCC(=O)NNC(=O)C2COc3ccccc3O2)cc1 (stereo not drawn)
The inhibition of the first is lower: -3.18% for the first, -0.636% for the second.

Going from Cc1ccc(C2C3=C(Nc4[nH]n(-c5ccccc5)c(=O)c42)c2ccccc2C3=O)cc1 (stereo not drawn) to CN(C)CCOC1c2ccccc2-c2ccccc21, the inhibition rises from -28.5% to -3.38%.

Going from CCOC(=O)C(C)N(c1ccccc1Cl)S(C)(=O)=O (stereo not drawn) to CCCCN(C(=O)c1ccc2ccccc2c1)c1c(N)n(CCCC)c(=O)[nH]c1=O, the inhibition falls from -9.97% to -22.6%.

Compared with O=C(CCc1c[nH]c2ccccc12)NCCOc1ccccc1, Cc1ccccc1C(OCC(O)CN1CCCCC1CCO)c1ccccc1 (stereo not drawn) is lower in inhibition: 12.3% for the first, -4.51% for the second.

Compared with Cc1ccc(C)c(N2CCN(C(=O)CCCCn3c(=O)[nH]c4ccccc4c3=O)CC2)c1, O=C(NNC(=O)c1cc(-c2ccccc2Cl)nc2ccccc12)c1csc(N2CCOCC2)n1 is higher in inhibition: -2.01% for the first, 4.74% for the second.

First: O=C(/C=C/c1cccc([N+](=O)[O-])c1)OCC(=O)N1CCOCC1
Second: CCOc1cc(/C=C/C(=O)OCC(=O)NCCN2C(=O)CSC2=O)ccc1OCC(C)C
The inhibition of the first is higher: 13.9% for the first, 2.85% for the second.

With COc1ccccc1C(=O)NC(CCSC)C(=O)NNC(=O)c1csc(N2CCOCC2)n1 (stereo not drawn) the inhibition was 6.58%.

For CCOc1ccc(Br)cc1S(=O)(=O)N1CCC(C(=O)O)CC1, the inhibition was 39.3% (active).
With COc1ccccc1N1CCN(C(=O)c2cc3c(-c4ccc(Cl)cc4)nn(C)c3s2)CC1 the inhibition was 31% (active).
For CCOC(=O)c1cc2sccc2n1Cc1ccc(C#N)cc1, the inhibition was 31.1% (active).
In the case of COc1c(O)cc2oc(-c3ccc(O)c(O)c3)cc(=O)c2c1O, the inhibition is reported as 36.2% (active).
With Cc1sc2nc(CSCC(=O)Nc3c(Cl)cccc3Cl)[nH]c(=O)c2c1C the inhibition was 43.2% (active).
In the case of O=C(CNC(=O)C(c1ccccc1)c1ccccc1)N/N=C\c1ccc2c(c1)OCO2, the inhibition is reported as 34.6% (active).
In the case of COc1ccc(NC(=O)NC2CC3CCCC(C2)N3Cc2ccccc2)cc1 (stereo not drawn), the inhibition is reported as 46% (active).
For COc1ccc(CN2C3CCCC2CC(NC(=O)c2cccc(F)c2)C3)cc1 (stereo not drawn), the inhibition was 80.1% (active).
CCOc1ccccc1C(=O)NC1CC2CCCC(C1)N2Cc1ccccc1 (stereo not drawn) was tested, and the inhibition was 92.5% (active).
With CSCc1ccc(C(=O)Nc2cc(C)cc(C)c2)cc1 the inhibition was 30.3% (active).
COc1ccc(Cc2nnc(NC(=O)c3cc(OC)c(OC)c(OC)c3)s2)cc1OC was tested, and the inhibition was 34.9% (active).
In the case of CC(=O)C1=C(C)NC2=C(C(=O)CC(C)(C)C2)C1C (stereo not drawn), the inhibition is reported as 34% (active).
With COC(=O)C1=C(C)NC2=C(C(=O)c3ccccc32)C1c1ccc(-c2ccc(C(=O)O)cc2)o1 (stereo not drawn) the inhibition was 54.8% (active).
With O=C(CCCn1c(=O)[nH]c2cc(Cl)ccc2c1=O)NCCN1CCN(c2ccccc2)CC1 the inhibition was 81.3% (active).
With O=C(CCCCCn1c(=O)[nH]c2ccccc2c1=O)NCCc1c[nH]c2ccccc12 the inhibition was 39.1% (active).
With CSCCC(NC(=O)c1ccc(Cl)cc1Cl)C(=O)NNC(=O)c1csc(N2CCOCC2)n1 (stereo not drawn) the inhibition was 33.7% (active).
For Cc1ccccc1C(OCCN(C)C)C1CCCCC1 (stereo not drawn), the inhibition was 86.8% (active).
